High-throughput results: PubChem BioAssay, several laboratories
14-3-3 Bad inh = inhibitors of 14-3-3 zeta/Bad binding, primary screen, biochemical, TR-FRET, bovine 14-3-3 zeta. 0.71% of 220,000 active. TR-FRET 14-3-3zeta/Dy647-pBad peptide displacement, 1 h. inhibition, % at 21.7 µM;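 active = inhibition above about 70%, limit read from the data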;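 also: 0% = full 14-3-3 plus peptide FRET controls and 100% = background without 14-3-3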
Target sequence (P63103 whole entry, looked up): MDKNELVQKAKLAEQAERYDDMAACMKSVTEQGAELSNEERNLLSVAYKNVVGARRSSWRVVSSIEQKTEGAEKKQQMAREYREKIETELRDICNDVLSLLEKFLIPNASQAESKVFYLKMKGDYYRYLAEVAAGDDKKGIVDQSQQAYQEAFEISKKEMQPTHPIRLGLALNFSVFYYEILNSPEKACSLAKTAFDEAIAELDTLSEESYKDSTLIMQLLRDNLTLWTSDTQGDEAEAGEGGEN
Bim-Mcl-1 = inhibitors of Bim peptide binding to Mcl-1, primary screen, biochemical, bead-based flow cytometry, multiplex; Induced myeloid leukemia cell differentiation protein Mcl-1 (Homo sapiens), Q07820; 0.1% of 190,000 active; Bim peptide-Mcl-1 binding; inhibition, % at 10 µM; in the data active = inhibition above about 40%;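 also: 0% = no compound tracer wells and 100% = peptide blocker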
MCL1-BIM inh = inhibitors of MCL1 binding to BIM-BH3, primary screen, biochemical, fluorescence polarization; Induced myeloid leukemia cell differentiation protein Mcl-1 (Homo sapiens), Q07820; GST-MCL1 / FITC-Bim-BH3 fluorescence polarization; inhibition, % at 10.9 µM; 0.68% of 320,000 active;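 active = inhibition above the mean inhibition of all tested compounds plus 3 SD, set per campaign, cut at about 40% in these data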;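 also: 0% = DMSO wells and 100% = unlabeled Bim-BH3 peptide control; higher means more loss of mP so more displacement of Bim peptide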
Mcl1 Bid PPI = Mcl-1/Bid binding inhibitors, primary screen, biochemical, TR-FRET, 1536-well; Induced myeloid leukemia cell differentiation protein Mcl-1 (Homo sapiens), Q07820; TR-FRET Mcl-1/Bid-Dy647 peptide binding; inhibition, % at 21.7 µM; 0.97% of 220,000 active;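 active = compounds that cut the binding signal by more than half at the single screening dose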;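 also: His-tagged Mcl-1 with europium anti-His antibody binding Bid BH3 peptide; 0% = Mcl-1 plus peptide wells and 100% = peptide-only wells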
Mcl1-Noxa inh = Mcl-1/Noxa binding inhibitors, primary screen, biochemical, TR-FRET, 1536-well; Induced myeloid leukemia cell differentiation protein Mcl-1 (Homo sapiens), Q07820; TR-FRET Mcl-1/Noxa peptide binding, 2 h; inhibition, % at 21.7 µM; 1.5% of 220,000 active; AID 1022, 2008;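 active = compounds that cut the protein-peptide binding signal by more than 50% relative to plate controls in a single-dose test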;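 also: His-tagged Mcl-1 with rhodamine Noxa BH3 peptide and terbium anti-His antibody; 0% = Mcl-1 plus Noxa peptide wells and 100% = peptide-only wells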
* = called active by the depositor; nt = no result given; [ ] = remark or other dose. The list is not random: actives were taken first. Their share in the collection is about 2.5%.

SMILES | 14-3-3 Bad inh | Bim-Mcl-1 | MCL1-BIM inh | Mcl1 Bid PPI | Mcl1-Noxa inh
COc1ccc(N=Cc2c(O)n(-c3ccc(OC)cc3)c(=O)c3ccccc23)cc1 | 75.5* | -2.0 | -3.8 | 48.9 | 45.5
Cc1cc(C)nc(/N=C2/NC(=O)CS2)n1 | 18.3 | -6.0 | 21.5 | -3.1 | 23.6
CCCONC(=O)Nc1ccccc1[N+](=O)[O-] | 5.7 | -4.0 | 0.5 | 65.8* | -8.6
CN1CCC(N(C)C(=O)c2cccc(S(=O)(=O)N3CCOCC3)c2)CC1 | nt | nt | 7.2 | nt | nt
CCCC(=O)Nc1ccc2oc(-c3cccnc3)nc2c1 | 0.8 | -2.0 | -3.6 | 85.8* | -2.0
Cc1cc(C)c(S(=O)(=O)/N=C2\C=CC(=O)C(Cl)=C2)c(C)c1 | 16.7 | 1.0 | 32.1 | 46.7 | 95.5*
O=C(CSc1ncnc2ccccc12)Nc1ccc2c(c1)OCCO2 | 23.0 | 0.0 | 6.8 | -1.5 | -7.7
COc1cccc(N=c2oc3c(C)ncc(CO)c3cc2C(=O)Nc2ccccc2OC)c1 | 91.4*[fluorescence artefact?] | 3.0 | nt | 49.1 | -35.4
Cc1nnc2sc(SCc3ccccc3Cl)nn2c1=O | -0.2 | -1.0 | -0.1 | 2.6 | 2.9
Cc1cc(O)cc2c1C(=O)/C(=C/c1ccco1)O2 | nt | nt | 48.3* | nt | nt
COc1ccc(-c2cc(C(=O)N3CCN(c4ccccc4)CC3)c3ccccc3n2)cc1 | -1.9 | 0.0 | 9.5 | -25.0 | -8.5
Cc1cc(C)n(/C(=C\N(C)C)C(=O)c2cccc([N+](=O)[O-])c2)n1 | nt | nt | 9.1 | nt | nt
CCc1ccc(C(CC(=O)c2ccc(Cl)cc2)C(=O)O)cc1 (stereo not given) | 18.5 | -2.0 | 7.2 | 95.5* | 6.6
Cc1ccc(Cl)cc1Nc1nc(-c2sc(NC(=O)c3cccc(Cl)c3)nc2C)cs1 | 89.2* | -3.0 | -10.7 | 60.7* | 40.5
COc1ccc(CNC(=O)C2CCN(S(=O)(=O)c3cccnc3)CC2)cc1 | nt | nt | -2.7 | nt | nt
O=C(NCCCN1CCOCC1)c1ccc(/C=C2\Oc3ccccc3N(Cc3ccccc3F)C2=O)cc1 | nt | nt | -1.5 | nt | nt
O=C(c1ccccc1CCc1ccccc1)N1CCOCC1 | 9.5 | -4.0 | -3.6 | 57.2* | 2.1
CC(C)n1nnnc1SCC(=O)N1CCN(C(=O)c2ccco2)CC1 | 0.0 | 93.0* | -3.6 | 4.1 | 3.3
Cc1cccc(N(CC(=O)NC2CCCC2)C(=O)c2cc3cc4cccc(C)c4nc3s2)c1C | -3.5 | 2.0 | -6.2 | 67.3* | 12.1
Cc1ccccc1Nc1nc(-c2sc(NC(=O)c3cccc(Cl)c3)nc2C)cs1 | 43.6 | 0.0 | -2.0 | -25.4 | 37.2
CN1CCN(CC(=O)NC2CCCCC2)CC1 | 71.0* | -1.0 | 0.5 | 53.7* | 12.2
CC1(C)C2CCC(C2)C1(C)NC(=O)CN1CCOCC1 (stereo not given) | 74.4* | 0.0 | 5.8 | 31.9 | 23.3
COc1ccccc1CN1CCN(C(=O)c2ccncc2)CC1 | 83.2* | 0.0 | 5.2 | 41.3 | 20.9
O=C(Cn1cc(SCc2ccc(F)cc2)c2ccccc21)N1CCOCC1 | 1.2 | -5.0 | 4.2 | -24.3 | -7.4
NCCOc1ccccc1-c1ccccc1 | 1.1 | 2.0 | 6.2 | -10.0 | 9.0
SMILES | 14-3-3 Bad inh | Bim-Mcl-1 | MCL1-BIM inh | Mcl1 Bid PPI | Mcl1-Noxa inh
N#Cc1nc(COc2ccc(F)cc2)oc1N1CCN(Cc2ccccc2)CC1 | -3.5 | 1.0 | 7.5 | 76.8* | 2.8
O=C(NCCN1C(=O)S/C(=C\c2ccc(Cl)c(Cl)c2)C1=O)c1ccc2c(c1)C(=O)N(Cc1ccncc1)C2=O | 19.6 | -4.0 | -3.5 | 50.7* | 71.1*
O=[N+]([O-])c1cc(Br)c(O)c(/C=N/Nc2nnnn2-c2cccc3ccccc23)c1 | 43.4 | -1.0 | 19.2 | 66.4* | 33.9
COc1ccc(Cl)cc1Nc1nc(-c2sc(NC(=O)c3ccccc3)nc2C)cs1 | 65.2 | -2.0 | -16.2 | 70.3* | 31.7
CCn1c(SCC(=O)Nc2nc3ccccc3s2)nc2c(c1=O)SC(C)C2 (stereo not given) | 3.9 | -5.0 | -1.8 | 7.8 | 9.8
O=C(c1ccccc1)N(Cc1ccccc1)c1ccccn1 | 8.1 | 0.0 | 6.7 | -21.9 | -5.9
Cc1ccc(S(=O)(=O)Nc2cccc3ncccc23)cc1 | 2.2 | nt | 2.5 | -19.1 | -3.7
